Data from PubChem BioAssay AID2685 (National Center for Advancing Translational Sciences (NCATS), 2010).
Screen size: about 320,000 compounds; about 2,100 (0.66%) were called active. About 53% were inconclusive and are not listed. Calls follow the shape of the dose curve; as a rule, active = well fitted inhibition curve with a large enough effect in the signal ratio, with a control signal flat (not every such curve was filed as active); inconclusive = small, poorly fitted or top-dose-only effect, or effect the other way, or a change in a side signal; inactive = flat fitted curve, though single readings scatter; the % refers to the signal ratio. Shown is part of a subset that was picked to be rich in actives.

experiment: qHTS Assay for Lipid Storage Modulators in Drosophila S3 Cells; conditions: BODIPY lipid droplet fluorescence, 18-24 h, cells fed with added oleic acid; cell number change: measured here: cell count max response; series mostly up to 46.1 µM; lipid storage change, negative = inhibition: at the top concentration;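 as to cell number change: cells counted by Cell Tracker Red CMTPX staining in the red channel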; as to lipid storage change, negative = inhibition: % is scaled to controls: 0 for no effect and ±100 for the full control effect
Procedure, shortened: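 Drosophila S3 cells got compounds at several concentrations plus oleic acid (400 uM solution). Laser-scanning cytometry with 488 nm excitation read lipid droplets at 500-530 nm and cells at 575-640 nm. Percent activity was relative to 20 uM Triacsin C.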
Potency is read from the fitted curve at half-maximal effect.

SMILES | lipid storage change, negative = inhibition | cell number change [%] | Potency | outcome
C=CCOc1ccccc1CN(C(=O)CCl)c1ccc2c(c1)OCO2 | – | 10.9 | 9.2 µM (active) | –
N#CCN1CCC/C1=C\[N+](=O)[O-] | 4.55% (inactive) | 11.9 | – | –
O=C(CSc1nc(-c2ccc(F)cc2)nc2c1Cc1ccccc1O2)Nc1ccc(C(=O)O)cc1 | 4.47% (inactive) | -7.56 | – | –
CN1CCN(NC(=S)Nc2ccccc2)CC1 | -1.16% (inactive) | 5.3 | – | –
CCc1cc[n+](C2=C([O-])c3ccccc3C(=O)/C2=N\S(=O)(=O)c2cccs2)cc1 | – | 2.59 | 1.84 µM (active) | –
COCCn1c(=O)[nH]c2cc(C(=O)NCCN3CCN(c4ccccc4F)CC3)ccc2c1=O | – | -8.35 | – | inactive
COc1cc(C(=O)NC(C)c2ccc(S(N)(=O)=O)cc2)ccc1OCC(=O)N1CCOCC1 (configuration not stated) | 29.2% (inactive) | 9.66 | – | –
Cc1cc([N+](=O)[O-])nn1CCC(=O)Nc1nccs1 | 15% (inactive) | 0.24 | – | –
O=C(COc1ccc2c(c1)oc(=O)c1ccccc12)NCCCN1CCOCC1 | 19.8% (inactive) | 13.8 | – | –
CC(C)C12CN3CC(C(C)C)(CN(C1)C3(C)C)C2=O | 28.2% (inactive) | 8.23 | – | –
CCOc1ccc(Cn2nnc(C(=O)NCCc3ccc(Cl)cc3)c2N)cc1 | – | 1.29 | 18.4 µM (active) | –
Cc1ccccc1S(=O)(=O)Cc1ccc(C(=O)NC2CCC(C)CC2)o1 (configuration not stated) | – | -18.5 | 18.4 µM (active) | –
O=C(CN1C2CCCC1CC(NC(=O)c1ccco1)C2)Nc1ccccc1C(F)(F)F (configuration not stated) | 6.75% (inactive) | 1.61 | – | –
Cc1ccc(-n2c(C)cc(C(=O)CN3CCOCC3)c2C)cc1C | -17% (inactive) | -2.77 | – | –
O=C(Nc1cc(C(=O)N2CCN(c3ccccc3O)CC2)ccc1Cl)c1cccs1 | 0.607% (inactive) | 5.21 | – | –
CN(C)C(CNC(=S)Nc1cccc(Cl)c1)c1cccnc1 (configuration not stated) | -1.12% (inactive) | -7.59 | – | –
CC(C)c1nc2ccc(C(=O)O)cc2[nH]1 | – | -0.0603 | 23.1 µM (active) | –
COC(=O)C1=C(C)NC(=O)/C1=C\c1ccc2c(c1)OCO2 | – | -20.5 | – | inactive
COc1cc(/C=C2\C(=O)N(C)C(=S)N2C)ccc1O | 2.76% (inactive) | -9.16 | – | –
CC(C)N(C(=O)CSc1nnc(NC(=O)c2cccs2)s1)C(C)C | -9.8% (inactive) | -20.6 | – | –
CC1CCCCC1NC(=O)COC(=O)Cc1ccc(Cl)cc1 (configuration not stated) | 4.08% (inactive) | -17.8 | – | –
CCn1c(=O)c(C(=O)Nc2ccccc2C)c(O)c2ccccc21 | 5.2% (inactive) | 4.59 | – | –
CCOC(=O)N=S(N)(=O)c1ccc(Cl)cc1 (configuration not stated) | -21% (inactive) | -0.647 | – | –
COc1cccc(/C=N/N(C)C2=NS(=O)(=O)c3ccccc32)c1O | 1.01% (inactive) | 12.6 | – | –
O=C(CCNS(=O)(=O)c1ccccc1C(F)(F)F)N1CCN(C(c2ccccc2)c2ccccc2)CC1 | 23.5% (inactive) | 9.11 | – | –

SMILES | lipid storage change, negative = inhibition | cell number change [%] | Potency | outcome
CCN(c1ccccc1)S(=O)(=O)c1ccc2[nH]c(=O)[nH]c2c1 | 13.3% (inactive) | 8.44 | – | –
O=C(NCc1ccco1)C1CCCN1C(=O)Nc1ccc(Br)cc1 (configuration not stated) | – | 13.3 | 7.31 µM (active) | –
N#C/C(=C\c1c(N2CCCCCC2)nc2ccccn2c1=O)C(N)=O | 10.3% (inactive) | 22.6 | – | –
CCC(Sc1ccc(C(=O)O)cc1)C(=O)O (configuration not stated) | 2.17% (inactive) | 22.4 | – | –
COc1ccc(C(CC(=O)O)NS(=O)(=O)c2ccc(C)cc2)cc1 (configuration not stated) | – | 9.41 | 2.91 µM (active) | –
Cc1nnnn1/C(=C\c1ccccc1)C(=O)OCC(=O)N1CC2(C)CC1CC(C)(C)C2 (configuration not stated) | – | -4.4 | 1.84 µM (active) | –
COc1cccc(C2CC(c3cccs3)=NN2C(=O)CSc2nc3ccccc3o2)c1OC (configuration not stated) | -2.37% (inactive) | 8.7 | – | –
CC(=O)N(Cc1cccnc1)Cc1cc2ccc(C)cc2[nH]c1=O | 15.6% (inactive) | -7.01 | – | –
Cc1cc(-c2nnc(CCC(=O)N(C)CCc3ccccc3)o2)no1 | -5.76% (inactive) | 4.46 | – | –
Cc1sc(NC(=O)c2ccco2)c(C(c2cccnc2)N2CCCC2)c1C (configuration not stated) | -15.8% (inactive) | -20.2 | – | –
CCCSC1=N/C(=C\c2ccc([N+](=O)[O-])o2)C(=O)S1 | 17.3% (inactive) | 18.4 | – | –
COc1cc(OC)c2ccc(=O)oc2c1C(CCN1CCCC1)c1ccc(N(C)C)cc1 (configuration not stated) | 0.139% (inactive) | 0.759 | – | –
COCCOC(=O)c1c(C)oc2ccc(OC(=O)c3ccc4c(c3)OCO4)cc12 | – | – | – | inactive
COc1ccc(-n2nc3c(c2NC(=O)CCCl)CSC3)cc1 | 25.1% (inactive) | 1.89 | – | –
COc1ccccc1C1C(C#N)=C(N)N(c2cccnc2)C2=C1C(=O)CC(C)(C)C2 (configuration not stated) | -0.0654% (inactive) | -3.09 | – | –
CCOc1ccc(NC(=O)CSc2nnc(CNC(=O)c3ccco3)o2)cc1 | 4.79% (inactive) | 12.8 | – | –
CCCCN1C(=O)/C(=C2\SC(N3CCOCC3)=NC2=O)c2ccccc21 | – | -1.69 | 8.2 µM (active) | –
O=CN1CCN(C(=O)C(=O)c2cn(CC(=O)N3CCCCC3)c3ccccc23)CC1 | 5.33% (inactive) | 4.31 | – | –
O=C(O)c1ccc(N/N=C/c2cn(Cc3ccc(F)cc3)c3ccccc23)cc1 | 7.6% (inactive) | 0.719 | – | –
COc1ccc(Br)cc1CN(C)C(=O)Cc1ccc(OC)c(S(=O)(=O)N2CCOCC2)c1 | – | 30.1 | 10.3 µM (active) | –
COc1ccc(C(=O)N2CCC(=O)N(C(CO)Cc3ccccc3)CC2)cc1 (configuration not stated) | 1.55% (inactive) | -2.26 | – | –
CCOC(=O)C1=C(C)NC2=C(C(=O)c3ccccc32)C1c1ccc([N+](=O)[O-])o1 (configuration not stated) | – | 12.6 | – | inactive
c1ccc(C[n+]2c(-c3ccccc3)csc2Nc2ccccc2)cc1 | 1.38% (inactive) | -10.6 | – | –
CC(C)C(=O)Nc1ccc(-c2nc3ncccc3o2)cc1 | -16.9% (inactive) | 0.493 | – | –
